Anesthetic bind = qHTS Assay for Identification of Novel General Anesthetics | Ferritin light chain (Equus caballus), P02791 | apoferritin/1-aminoanthracene competitive binding, fluorescence | Potency, µM (series often up to 77.5 µM), inactives show at the highest dose activity change, negative = displacement, most hits filed as inhibitors | actives 0.074% (n = 350,000); further: potency means the concentration at half of the fitted maximal effect; nearly all actives have a fitted effect of over 20% in size
Target sequence (P02791 2-175 limits assumed): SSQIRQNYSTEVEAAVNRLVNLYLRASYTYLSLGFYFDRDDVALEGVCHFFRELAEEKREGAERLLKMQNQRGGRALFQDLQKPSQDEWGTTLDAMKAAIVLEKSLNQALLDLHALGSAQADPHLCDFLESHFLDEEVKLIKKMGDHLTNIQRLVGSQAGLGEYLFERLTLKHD
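Concentration-response curves derived by four-parameter Hill fitting of normalized fluorescence, where compounds displaced 1-AMA from 10 uM horse apoferritin following a brief 10 min room-temperature incubation; propofol titration acted as positive control.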
KDM4E inh = qHTS Assay for Inhibitors of Human Jumonji Domain Containing 2E (JMJD2E). actives 1.6% (n = 230,000). AID 2147, 2009. JMJD2E catalytic domain, FDH-coupled NADH fluorescence (FDH is formaldehyde dehydrogenase). Potency, µM (titrated, usually from 57.1 µM), inactives show top-dose activity change, negative = inhibition, most hits filed as inhibitors. Lysine-specific demethylase 4E (Homo sapiens), B2RXH2; active means well fitted inhibition curve with a large enough effect, not every such curve was filed as active; inconclusive means small, poorly fitted or top-dose-only effect, or another doubt; inactive means no such curve, though single readings can be large or run the other way;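 further: potency means the concentration at half of the fitted maximal effect; 0% = wells with enzyme and -100% = buffer wells without enzyme; nearly all actives have a fitted effect of over 50% in size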
Target sequence (B2RXH2 1-337 limits assumed): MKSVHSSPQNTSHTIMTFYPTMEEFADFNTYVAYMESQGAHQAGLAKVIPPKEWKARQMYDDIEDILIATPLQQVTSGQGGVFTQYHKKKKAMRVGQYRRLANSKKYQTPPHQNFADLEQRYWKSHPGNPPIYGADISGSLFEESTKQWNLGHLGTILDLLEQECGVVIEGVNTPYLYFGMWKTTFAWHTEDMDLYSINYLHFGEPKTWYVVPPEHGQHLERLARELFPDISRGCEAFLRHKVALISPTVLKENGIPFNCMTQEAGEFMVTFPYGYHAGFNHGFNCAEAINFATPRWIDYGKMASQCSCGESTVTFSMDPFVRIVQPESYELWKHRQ
Eya2 inh = qHTS Assay for Inhibitors of the Phosphatase Activity of Eya2; Potency, µM (series often up to 76.9 µM), without a hit: at the highest dose activity, negative = inhibition, actives largely listed as inhibitors; recombinant Eya2, OMFP fluorescence dephosphorylation (OMFP is methylfluorescein phosphate); actives 0.006% (n = 330,000); further: potency means the concentration at half of the fitted maximal effect
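Eya2 protein (added as 0.2 uM solution) was preincubated with compound for 10 min at ambient temperature in 50 mM HEPES pH 7.5, 50 mM NaCl, 5 uM MgCl2, 0.05% BSA, 1 mM DTT. OMFP (added at 50 uM) then reacted 10 min; fluorescence read at 485/525 nm.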
GALK inhibitor = qHTS Assay for Inhibitors of Human Galactokinase (GALK) | P51570 | actives 0.007% (n = 270,000) | Purified GALK, Kinase-Glo residual ATP luminescence | Potency, µM (series often up to 57.5 µM), for the others: at the top dose activity change, negative = inhibition, most hits filed as inhibitors; further: potency means the concentration at half of the fitted maximal effect
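Compounds were pin-transferred into ATP buffer (35 uM final), then GALK plus galactose (5 nM, 100 uM final) was added. After 1 h at room temperature, Kinase-Glo Plus was added and luminescence read after 10 min.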
CtBP-E1A blk = qHTS Assay for Inhibitors of the CtBP/E1A Interaction; CtBP / adenovirus E1A interaction (AlphaScreen); actives 0.49% (n = 340,000); AID 651724, 2012; AlphaScreen GST-E1A/His-CtBP binding, 1536-well; hits give low values; activity change, % (no concentration beside the values); in the data active means activity change below about -65%; inconclusive means mostly about -30% to -63%
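In 5 uL wells, 23 nL compound meets equimolar GST-E1A and His-CtBP (5X stock 125 nM each) for 2 h, 37 °C. Beads (5X, 50 ug/mL) then 1 h, 37 °C, dark.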
Six1-Eya2 blk = qHTS Assay for Inhibitors of the Six1/Eya2 Interaction; activity change, % (concentration not given with the values); AlphaScreen GST-Six1/His-Eya2 binding, biochemical; hits give low values; AID 651725, 2012; actives 0.56% (n = 360,000); in the data active means activity change below about -65%; inconclusive means mostly about -30% to -63%
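AlphaScreen luminescence read after one hour at 37 °C in darkness. Pin-transferred compounds met GST-Six1 and His-Eya2 protein (5X stock 250 nM/500 nM) plus glutathione donor and Ni-chelate acceptor beads (5X, 50 ug/mL).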
* marks the source's active call; other numbers are inactive results; ? = inconclusive; / = not tested or not shown; [ ] = another dose, or the depositor's remark. The entries come from a sample that favours hits as a whole. Unless noted, the call rests on the fitted dose curve; in most records, active means well fitted curve in the direction sought with a large enough effect; inconclusive means small, poorly fitted or top-dose-only effect, or another doubt; inactive means no such curve, though single readings can be large; an effect the other way counts as inactive or inconclusive. Unless noted, on the % scale 0 is the no-effect control and ±100 the full control effect.

SMILES	Anesthetic bind	KDM4E inh	Eya2 inh	GALK inhibitor	CtBP-E1A blk	Six1-Eya2 blk
COC(=O)c1c(SCC(=O)Nc2cccc(C(F)(F)F)c2)[nH]c2ccccc2c1=O	-7%	/	/	/	/	/
O=C1NCCCC1C(=O)N/N=C/c1ccccc1O (stereo not given)	67%	?	3%	-1%	-71*	?
COc1cccc(/C=N/NC(=O)c2ccncc2)c1OC(=O)c1ccc(Br)cc1	-12%	/	7%	8%	-81*	?
CCOC(=O)CCN1C(=O)[C@H]2[C@H]3[C@H](O)[C@H](O)C/C(=N/OCc4ccccc4)[C@H]3CC[C@@H]2C1=O	-8%[15.3 µM]	/	/	/	/	/
COc1ccc(-n2cc(-c3ccccc3)c3c(NCCc4ccc(OC)c(OC)c4)ncnc32)cc1	198%	/	/	/	/	/
Oc1ccc(Br)cc1/C=N/NC(=S)NCCc1ccccc1	-11%	/	-6%	2%	-19	-24
O=C(Cn1ncc2ccsc2c1=O)N1CCN(c2ccc(Cl)cc2)CC1	3%	/	/	/	/	/
O=C(O)CO	-11%	/	/	/	/	/
COc1ccc(OC)c(C2CC(=O)N3CN(c4ccccc4)CSC3=C2C#N)c1 (stereo not given)	?	?	-19%	1%	-2	-6
CCCC[C@]12Cc3ccccc3C(O1)c1c(cc(-c3ccccc3)oc1=O)O2	?	/	-5%[15.4 µM]	/	/	/
O=C1CCCC2=C1C(c1ccc(O)c(O)c1)c1c(ccc3ncccc13)N2 (stereo not given)	-2%	25µM*	-6%	9%	/	-20
Cc1cc2nc3c(=O)[nH]c(=O)nc-3n(C)c2cc1C=O	560%	/	/	/	/	/
COc1ccccc1CNC(=O)C1CCC(CNS(=O)(=O)c2ccc3c(c2)CCCC(=O)N3)CC1 (stereo not given)	-12%	/	/	/	/	/
COc1cccc(N2CCN(S(=O)(=O)c3cn(C)c(C)n3)CC2)c1	5%	/	/	/	/	/
O=C1/C(=C/c2ccc(O)c(O)c2)Oc2ccccc21	-6%	/	/	/	/	/
CC(C)N(Cc1ccccc1)C(=O)COC(=O)/C=C/c1cnc2ccccc2n1	?	-4%	-17%	-3%	-87*	-22
O=C(N/N=C/C(Cl)=C\c1ccccc1)c1cnccn1	-9%	-2%	-3%	4%	-85*	?
CC(C)C[C@H](NC(=O)CNC(=O)[C@H](C)NC(=O)[C@H](CC(C)C)NC(=O)[C@H](CCCNC(=N)N)NC(=O)[C@H](Cc1cnc[nH]1)NC(=O)[C@@H](NC(=O)[C@@H](NC(=O)[C@@H]1CSSC[C@H](NC(=O)[C@@H](N)CO)C(=O)N[C@@H](CC(N)=O)C(=O)N[C@@H]([C@@H](C)O)C(=O)N[C@@H](C)C(=O)N[C@@H]([C@@H](C)O)C(=O)N1)C(C)C)[C@@H](C)O)C(=O)N[C@@H](CC(C)C)C(=O)N[C@@H](CO)C(=O)N[C@@H](CCCNC(=N)N)C(=O)N[C@@H](CO)C(=O)NCC(=O)NCC(=O)N[C@H](C(=O)N[C@H](C(=O)N[C@@H](CCCCN)C(=O)N[C@@H](CC(=O)O)C(=O)N[C@@H](CC(N)=O)C(=O)N[C@@H](Cc1ccccc1)C(=O)N[C@H](C(=O)N1CCC[C@H]1C(=O)N[C@H](C(=O)N[C@@H](CC(N)=O)C(=O)N[C@H](C(=O)NCC(=O)N[C@@H](CO)C(=O)N[C@@H](CCCCN)C(=O)N[C@@H](C)C(=O)N[C@@H](Cc1ccccc1)C(N)=O)C(C)C)[C@@H](C)O)C(C)C)C(C)C)C(C)C	-21%	/	/	/	/	/
Sc1oc(-c2ccccc2)cc1C=Nc1ccccc1	?	-3%	-12%	0%	-73*	-71*
CC(NC(=O)Cn1c(=O)[nH]c2ccsc2c1=O)C12CC3CC(CC(C3)C1)C2 (stereo not given)	14µM*	4%	9%	1%	2	20
CC(=O)N(O)CCCCCNC(=O)CCC(=O)N(O)CCCCCNC(=O)CCC(=O)N(O)CCCCCN	-15%	22µM*	-5%	/	-1	-3
CCCCCCCCCCCCCCCC(=O)C(F)(F)F	/	-6%	/	/	/	/
[O-]c1c[n+](-c2ccc(-[n+]3cc([O-])on3)cc2)no1	-9%	25µM*	3%	2%	5	-6
COc1ccccc1CNc1nc(=S)[nH]c2cc(OC)c(OC)cc12	3%	/	13%	2%	-85*	-81*
CC(C)NC(=O)C1C(c2ccc(C(F)(F)F)cc2)=Nc2ccccc2N1C(=O)c1cccc(C(F)(F)F)c1 (stereo not given)	/	/	/	/	9	0
SMILES	Anesthetic bind	KDM4E inh	Eya2 inh	GALK inhibitor	CtBP-E1A blk	Six1-Eya2 blk
O=c1c(O[C@@H]2O[C@H](CO)[C@@H](O)[C@H](O)[C@H]2O)c(-c2ccc(O)cc2)oc2cc(O)cc(O)c12	-2%	/	0%	/	-18	-6
COC(=O)C1=COC(C)C2CN3CCc4c([nH]c5ccccc45)C3CC12 (stereo not given)	-10%	2%	0%	-1%	-24	-2
C/C(=C\C(=O)OCCCCCCCCC(=O)O)C[C@@H]1OCC(C[C@H]2O[C@H]2[C@@H](C)[C@H](C)O)[C@@H](O)[C@H]1O (stereo not given in full)	2%	/	/	/	/	/
O=C1S/C(=C\c2ccc(O)c([N+](=O)[O-])c2)C(=O)N1c1ccccc1Cl	13µM*	-6%	6%	3%	-25	?
CCOc1ccc(C2c3c(oc4cc(C)c(C)cc4c3=O)C(=O)N2c2ccccn2)cc1 (stereo not given)	3%	/	/	/	/	/
O=C(/C=C/c1ccc(O)cc1)c1ccccc1	-4%	-11%	5%	6%	3	0
CCc1ccc(NC(=O)N2CC(C)Oc3ccc(C)cc32)cc1 (stereo not given)	33%	/	/	/	/	/
Cc1cc(C)n(-c2ccc(C(=O)Nc3cccc(S(=O)(=O)N(C)C)c3)cc2)n1	?	11%	-11%	-2%	?	?
COc1ccc(/C=N/Nc2nnc(C)n2N)cc1OC	-9%	14µM*	8%	-2%	0	?
COc1ccccc1CNc1ncnc2onc(-c3ccc(Cl)cc3)c12	3%	/	/	/	/	/
CCN(CC)c1ccc2nc3ccc(N)cc3[n+](-c3ccccc3)c2c1	/	/	-21%	/	-84*	-78*
O=C(O)CSC(=S)N1CCCC1	0%	1%	1%	-3%	7	3
